# From ChEMBL document CHEMBL3433997, “St. Jude Leishmania screening dataset” (2016)
# Columns and labels:
# Format in all cases: functional
# [1] = target: Solute carrier family 2, facilitated glucose transporter member 1 (Homo sapiens) (UniProt P11166); assay: ST_JUDE_LEISH: Cytotoxicity at 2uM final concentration against transgenic Leishmania Mexicana promastigotes LmGLUT1 that are glucose transport deficient and complemented with the human glucose transporter GLUT1. Activity is measured by DNA content using SYBR green in vitro
# [2] = target: Hexose transporter 1 (Plasmodium falciparum) (UniProt O97467); assay: ST_JUDE_LEISH: Cytotoxicity at 2uM final concentration against transgenic Leishmania Mexicana promastigotes LmPfHT that are glucose transport deficient and complemented with the Plasmodium falciparum hexose transporter. Activity is measured by DNA content using SYBR green in vitro
# [3] = target: Glucose transporter (Leishmania mexicana) (UniProt O61059); assay: ST_JUDE_LEISH: Cytotoxicity at 2uM final concentration against transgenic Leishmania Mexicana promastigotes LmGT2 that are glucose transport deficient and complemented with the L. Mexicana glucose transporter 2. Activity is measured by DNA content using SYBR green in vitro
# Sequence of Solute carrier family 2, facilitated glucose transporter member 1 (Homo sapiens) (P11166 whole entry): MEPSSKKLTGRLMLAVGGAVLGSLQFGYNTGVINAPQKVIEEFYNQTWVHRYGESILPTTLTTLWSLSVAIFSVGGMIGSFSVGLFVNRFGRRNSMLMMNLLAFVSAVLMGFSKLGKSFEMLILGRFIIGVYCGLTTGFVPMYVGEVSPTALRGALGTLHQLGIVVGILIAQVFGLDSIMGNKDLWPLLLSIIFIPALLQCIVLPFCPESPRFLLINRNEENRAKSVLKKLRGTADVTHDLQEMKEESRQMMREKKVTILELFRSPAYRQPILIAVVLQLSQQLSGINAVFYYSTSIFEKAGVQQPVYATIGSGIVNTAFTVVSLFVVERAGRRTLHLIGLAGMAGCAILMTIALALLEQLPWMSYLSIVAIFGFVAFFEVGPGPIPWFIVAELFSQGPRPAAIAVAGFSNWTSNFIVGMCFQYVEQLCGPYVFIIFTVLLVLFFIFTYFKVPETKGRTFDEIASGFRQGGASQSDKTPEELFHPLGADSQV
Compound,inhibition [1] [%],inhibition [2] [%],inhibition [3] [%]
COc1cccc(C(=O)Nc2sc3c(c2C(N)=O)CCCC3)c1OC,0.25,8.04,12.7
CCCCCCN1CCCN(Cc2ccc(C(=O)Nc3ccc(C(C)(C)C)cc3)cc2)CC1,4.82,1.84,5.5
N=C(N)NCCCCN(Cc1ccccc1)c1ccccc1,3.52,3.53,3.86
Cc1ccccc1Nc1nc(NCCCO)c2ccccc2n1,13.6,12.5,8.48
COc1cc(CC2c3cc(O)c(Cl)cc3CCN2C)c(OC)cc1C (stereo not given),3.63,4.4,5.31
CCN(CC)CCN(Cc1ccc(-c2ccc(C(F)(F)F)cc2)cc1)C(=O)Cn1c(CCc2cccc(F)c2F)nc(=O)c2ccc(F)cc21,2.25,1.35,2.49
CN1C(C)(C)CC(NC(=O)c2ccc(-c3cc4cc(Cl)c(Cl)cc4[nH]3)o2)CC1(C)C,4.77,4.2,6.1
CC(C)(C)c1cc(Cl)cc(C(=O)Nc2cc([N+](=O)[O-])ccc2Cl)c1O,5.8,4.84,4.28
Cc1cc(N(C)C)nc(Nc2ccc(NC(=O)Nc3ccccc3)cc2)n1,2.43,3.74,4.26
CC(=O)N1CCN(c2ccc(NC(=O)c3oc(-c4ccccc4)nc3C(F)(F)F)cn2)CC1,1.92,1.42,1.05
c1ccc2[nH]c(-c3ccc(-c4ccc(CN5CCCCC5)cc4)s3)nc2c1,0.97,0.62,-0.34
CCN(CCCN1CCCCC1)c1cc(C)nc(Nc2ccc(Br)cc2F)n1,0.13,2.96,1.34
COc1ccc(F)cc1-c1ccccc1CNC(=O)CN(C)S(=O)(=O)c1cc(C)cc(Cl)c1C,1.17,1.94,0.93
COc1ccc(NC(C)C(=O)Nc2ccc(Br)cc2)cc1S(=O)(=O)N1CCCCC1 (stereo not given),-1,1.34,1.93
Brc1cc(Br)c2c(c1)C(NCCCNC1CCNc3c(Br)cc(Br)cc31)CCN2 (stereo not given),1.08,0.89,0.34
O=C(/C=C/c1ccc(Cl)c(Cl)c1)NCCCCCN1CC[C@H](NC(=O)Nc2ccc(Oc3ccccc3)cc2)C1,-0.32,-1.24,1.17
CCCN(CC1CC1)c1nc(C)nc2c(-c3ccccc3)cc(C)cc12,12.7,16.2,10.1
Nc1ccc(-c2ccc3ccnc(N)c3c2)cn1,1.94,-1.53,2.84

Compound,inhibition [1] [%],inhibition [2] [%],inhibition [3] [%]
Nc1ncc(OC2CCCCC2)c(N)n1,-1.08,0.87,-1.09
CCCCC(N)COc1cccc2c(-c3ccncc3)c(-c3cccc(NC(=O)Nc4ccccc4)c3)nn12 (stereo not given),3.39,2.13,2.8
O=C1CCCN1CCCNCc1cccc(-c2ccc(-c3nc4ccccc4[nH]3)s2)c1,-0.73,0.07,-0.46
O=C(Nc1cccc(CN2CCCN(Cc3ccc(O)cc3)CC2)c1)c1ccc(Br)cc1,0.51,0.85,3.89
O=C(c1ccc(OCCn2ccnc2)cc1)N1CCC(c2ccc(Br)cc2)C1 (stereo not given),0.09,3.01,0.49
CC(C)(CNCc1ccc(Cl)c(Cl)c1)c1nc(-c2ccc(Cl)c(O)c2)c(-c2ccncc2)[nH]1,0.8,3.02,4.37
Clc1ccc(Sc2cncnc2N2CCOCC2)cc1,3.31,1.01,-0.01
COc1ccc(-c2ccc(NC(=O)c3ccc(C#N)cc3)cc2)cc1CNC(C)C,4.24,3.24,2.38
O=C(Nc1ccc(F)cc1)NC1CCN(c2ccnc3cc(Cl)ccc23)CC1,3.63,3.1,1.68
CCCC(C)Nc1nc(C)cc(N[C@@H](Cc2ccccc2)C(=O)NCCc2ccccc2)n1 (stereo not given in full),2.61,3.38,-0.17
CC(=O)Nc1ccc(OCCCN(Cc2ccccc2C(F)(F)F)c2ccc(C(F)(F)F)c(C#N)c2)c(Cl)c1,6.79,5.68,1.94
Cc1ccc2c(=NN=Cc3ccc(Cl)cc3)cc(C)[nH]c2c1,4.64,4.7,2.66
COc1cc2c(cc1C(F)(F)F)N(C(=O)Nc1cc(F)cc(-c3cccnn3)c1)CC2,-2.16,-2.17,2.7
N#Cc1ccc(/C=C/C(=O)NCCCCCN2CCN(C(=O)Nc3ccc(Cl)c(C(F)(F)F)c3)CC2)cc1,5.8,4.08,1.97
CCCC(C(=O)OCCN(CC)CC)(c1ccc(Cl)cc1)c1ccc(Cl)cc1,4.77,5.49,7.04
Cc1cc(NCCCCCCN)nc(Nc2ccc(Cl)cc2)n1,5.87,5.27,-0.67
N#Cc1ccc(CN2CCC(Oc3ccc(NC(=O)c4cccs4)cc3Cl)CC2)cc1,5,10.5,8.03
